Data: PubChem BioAssay (Tox21)
Records with an inconclusive call do not appear. The source made the active and inactive calls. Unless noted, calls follow the shape of the dose curve; as a rule, active = well fitted curve in the direction sought with a large enough effect in the repeat runs; inconclusive = weak or mixed curves; inactive = no such curve, though single readings can be large; an effect the other way counts as inactive or inconclusive.

Assays:
[1] = qHTS assay to identify small molecule antagonists of the thyroid receptor (TR) signaling pathway (AID 743065); also: nearly all actives have a fitted effect of over 55% in size
In short: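 GH3.TRE-Luc rat pituitary cells carrying two TR response elements driving luciferase were plated for 4 h, given compound plus 1 nM T3 (final), and incubated 23.5 h at 37 C. ONE-Glo luminescence measured reporter inhibition; CellTiter-Fluor fluorescence tracked cytotoxicity.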

[2] = tested on: thyroid hormone receptor (rat, GH3 cells); assay: qHTS assay to identify small molecule agonists of the thyroid receptor (TR) signaling pathway (AID 743066; calls by dose curve)
[3] = qHTS assay to identify small molecule antagonists of the estrogen receptor alpha (ER-alpha) signaling pathway - cell viability counter screen (AID 743074; calls by dose curve; also: nearly all actives have a fitted effect of over 45% in size)
[4] = qHTS assay to identify small molecule antagonists of the estrogen receptor alpha (ER-alpha) signaling pathway using the BG1 cell line - cell viability counter screen (AID 743081);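 also: compound given together with 17beta-estradiol as the ER stimulus; nearly all actives have a fitted effect of over 45% in size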
Aromatase (Homo sapiens) = Aromatase (Homo sapiens) (UniProt P11511); assay: qHTS assay to identify aromatase inhibitors (AID 743083); also: nearly all actives have a fitted effect of over 55% in size
[5] = qHTS assay to identify aromatase inhibitors - cell viability counter screen (AID 743084);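 also: cells stimulated with testosterone during compound exposure; nearly all actives have a fitted effect of over 55% in size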
[6] = biological target: Aryl hydrocarbon receptor (Homo sapiens) (UniProt P35869); assay: qHTS assay to identify small molecule that activate the aryl hydrocarbon receptor (AhR) signaling pathway (AID 743085);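 also: HG2L7.5c1 human HepG2 liver cells with stably integrated DRE-driven firefly reporter; nearly all actives have a fitted effect of over 15% in size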
In short: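 Compounds were tested in HepG2 hepatocellular carcinoma cells harbouring a stably integrated luciferase gene under control of 20 DREs. Increased reporter signal after 24 h treatment at 37C was taken as AhR activation.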

[7] = qHTS assay to identify small molecule that activate the aryl hydrocarbon receptor (AhR) signaling pathway - cell viability counter screen (AID 743086);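 also: HepG2 liver cells carrying the AhR DRE luciferase reporter; nearly all actives have a fitted effect of over 45% in size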
In short: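 HepG2-AhR-luc (HG2L7.5c1) cells, 4000/well, were preincubated 5 h at 37C, exposed to compound in qHTS format for 24 hr at 37C, then given CellTiter-Fluor for 30 min; viability was read as fluorescence in the reporter wells.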

[8] = biological target: Peroxisome proliferator-activated receptor gamma (Homo sapiens) (UniProt P37231); assay: qHTS assay to identify small molecule agonists of the peroxisome proliferator-activated receptor gamma (PPARg) signaling pathway (AID 743094; active = well fitted activation curve with a large enough effect in the signal ratio in the repeat runs, not every such curve was filed as active; the % refers to the signal ratio)
In short: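 Cells from the PPARg UAS-bla HEK293H line are plated and incubated 5 h at 37C. Compounds in DMSO are pinned in and left 17 h at 37C. LiveBLAzer B/G substrate is then added for 1 h at room temperature before fluorescence is measured.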

[9] = qHTS assay to identify small molecule phospholipidosis (PLD) inducers (AID 1259344; active = well fitted curve in the direction sought with a large enough effect; an effect the other way counts as inactive or inconclusive)
In short: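 Cells (HepG2, 900 per well) attach for 4 h, receive LipidTOX Red and compound together, incubate 24 h at 37 C, are fixed 30 min with paraformaldehyde/Hoechst, then imaged at one site per well.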

[10] = biological target: Nuclear receptor subfamily 1 group I member 2 (Rattus norvegicus) (UniProt Q9R1A7); assay: Rat pregnane X receptor (rPXR) activation by small molecules, qHTS assay (AID 1346983); details: rPXR luciferase reporter cells, One-Glo luminescence, 24 h; max activation: hits give high values; also: nearly all actives have a fitted effect of over 20% in size
In short: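 Cell-based rPXR luciferase reporter assay, 2,000 cells per well, rested 5hr at 37 C before compound addition in DMSO, then 24 hr at 37 C. One-Glo reagent was added and luminescence read after 30 min at room temperature.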

[11] = biological target: Nuclear receptor subfamily 1 group I member 2 (Homo sapiens) (UniProt O75469); assay: Human pregnane X receptor (PXR) activation by small molecules, qHTS assay (AID 1346985); also: nearly all actives have a fitted effect of over 40% in size
In short: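 DPX-2 cells (HepG2 co-transfected with a PXR response element and a CYP3A4-promoter luciferase construct) were seeded at 2,000 per well, rested 5 hr at 37C, then exposed to DMSO-dissolved compounds for 24 hr. Activation was read as luciferase luminescence.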

[12] = qHTS assay to identify small molecule antagonists of the thyroid receptor (TR) signaling pathway - cell viability counter screen (AID 743064); also: nearly all actives have a fitted effect of over 50% in size
In short: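 Rat GH3 pituitary tumor cells stably expressing two TR response elements driving luciferase were plated, rested 4 h, then dosed with library compounds and T3 (1 nM final). After 23.5 h at 37 °C, CellTiter-Fluor was added for 30 min and fluorescence recorded.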

[13] = biological target: Estrogen receptor (Homo sapiens) (UniProt P03372); assay: qHTS assay to identify small molecule agonists of the estrogen receptor alpha (ER-alpha) signaling pathway (AID 743075; calls by dose curve)
[14] = biological target: Estrogen receptor (Homo sapiens) (UniProt P03372); assay: qHTS assay to identify small molecule agonists of the estrogen receptor alpha (ER-alpha) signaling pathway using the BG1 cell line (AID 743079); details: BG1Luc4E2 cells, ERE-luciferase agonist, 22 h; activation: at 70.3 µM (top of the series); also: nearly all actives have a fitted effect of over 20% in size
[15] = qHTS assay to identify small molecule antagonists of the estrogen receptor alpha (ER-alpha) signaling pathway using the BG1 cell line (AID 743080; calls by dose curve;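 also: BG1 cells stimulated with 17beta-estradiol alongside compound; nearly all actives have a fitted effect of over 25% in size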)
In short: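 Endogenous full-length ER-alpha in BG1-Luc-4E2 cells drives a stably integrated 4×ERE luciferase gene; compounds were tested against 17beta-estradiol over 21.5 h, with luminescence and multiplexed viability fluorescence recorded.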

[16] = biological target: Estrogen receptor (Homo sapiens) (UniProt P03372); assay: qHTS assay to identify small molecule antagonists of the estrogen receptor alpha (ER-alpha) signaling pathway (AID 743069; active = well fitted curve in the direction sought with a large enough effect in the signal ratio in the repeat runs, not every such curve was filed as active; the % refers to the signal ratio)
In short: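 Screening used a UAS-driven beta-lactamase reporter integrated into HEK293 cells expressing ER-alpha, stimulated with 17beta-estradiol alongside test compounds over 18 hr at 37C; signal came from LiveBLAzer B/G FRET fluorescence.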

[17] = biological target: Nuclear receptor subfamily 1 group I member 2 (Homo sapiens) (UniProt O75469); assay: CYP3A4 induction through human pregnane X receptor (PXR) by small molecules, qHTS assay (AID 1346984); also: nearly all actives have a fitted effect of over 40% in size
In short: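 Quantitative HTS in DPX-2 cells, i.e. HepG2 transfected with PXR response element and CYP3A4-promoter luciferase. Compounds in DMSO incubated 24hr at 37C; then P450-Glo CYP3A4 substrate, 3uM final, 3hr; One-Glo luminescence.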
% is scaled to controls: 0 for no effect and ±100 for the full control effect.

Sequence of Estrogen receptor (Homo sapiens) (P03372 whole entry, looked up): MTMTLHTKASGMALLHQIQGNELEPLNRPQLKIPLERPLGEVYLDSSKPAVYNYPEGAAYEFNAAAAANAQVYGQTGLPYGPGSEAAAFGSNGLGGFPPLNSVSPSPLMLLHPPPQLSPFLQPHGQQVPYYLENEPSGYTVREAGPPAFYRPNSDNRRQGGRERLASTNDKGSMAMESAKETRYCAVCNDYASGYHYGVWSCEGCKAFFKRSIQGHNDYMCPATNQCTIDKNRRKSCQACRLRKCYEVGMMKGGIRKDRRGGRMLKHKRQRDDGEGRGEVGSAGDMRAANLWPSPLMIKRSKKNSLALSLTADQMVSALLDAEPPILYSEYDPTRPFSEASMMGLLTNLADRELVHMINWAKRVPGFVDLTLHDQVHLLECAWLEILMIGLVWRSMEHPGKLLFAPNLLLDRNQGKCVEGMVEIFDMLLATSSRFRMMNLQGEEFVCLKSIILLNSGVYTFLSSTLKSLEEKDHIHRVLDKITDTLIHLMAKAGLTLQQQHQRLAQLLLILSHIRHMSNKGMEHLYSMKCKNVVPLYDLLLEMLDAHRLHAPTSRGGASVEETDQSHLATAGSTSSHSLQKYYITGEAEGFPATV
Sequence of Aryl hydrocarbon receptor (Homo sapiens) (P35869 whole entry, looked up): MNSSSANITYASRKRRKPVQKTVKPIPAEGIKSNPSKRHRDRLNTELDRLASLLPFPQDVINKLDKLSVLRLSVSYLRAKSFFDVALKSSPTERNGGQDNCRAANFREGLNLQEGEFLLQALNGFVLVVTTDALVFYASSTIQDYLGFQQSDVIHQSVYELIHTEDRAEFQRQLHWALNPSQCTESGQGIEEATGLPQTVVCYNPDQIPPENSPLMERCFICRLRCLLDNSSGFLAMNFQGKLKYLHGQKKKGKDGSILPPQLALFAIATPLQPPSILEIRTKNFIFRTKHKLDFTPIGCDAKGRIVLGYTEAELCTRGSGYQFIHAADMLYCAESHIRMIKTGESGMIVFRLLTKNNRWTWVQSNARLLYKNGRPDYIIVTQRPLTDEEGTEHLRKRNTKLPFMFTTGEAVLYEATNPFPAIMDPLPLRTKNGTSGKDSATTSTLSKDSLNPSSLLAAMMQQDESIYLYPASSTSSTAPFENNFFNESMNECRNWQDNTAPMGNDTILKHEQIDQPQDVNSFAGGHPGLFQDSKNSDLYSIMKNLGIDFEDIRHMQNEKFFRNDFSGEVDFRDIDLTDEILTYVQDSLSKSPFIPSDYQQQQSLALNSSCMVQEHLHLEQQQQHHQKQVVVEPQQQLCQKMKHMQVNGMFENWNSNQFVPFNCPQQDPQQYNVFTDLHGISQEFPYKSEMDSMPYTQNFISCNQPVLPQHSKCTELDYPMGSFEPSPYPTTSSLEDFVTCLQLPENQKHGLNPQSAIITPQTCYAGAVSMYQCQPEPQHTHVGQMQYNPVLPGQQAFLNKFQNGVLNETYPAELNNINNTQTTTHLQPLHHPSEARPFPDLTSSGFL
Sequence of Aromatase (Homo sapiens) (P11511 whole entry, looked up): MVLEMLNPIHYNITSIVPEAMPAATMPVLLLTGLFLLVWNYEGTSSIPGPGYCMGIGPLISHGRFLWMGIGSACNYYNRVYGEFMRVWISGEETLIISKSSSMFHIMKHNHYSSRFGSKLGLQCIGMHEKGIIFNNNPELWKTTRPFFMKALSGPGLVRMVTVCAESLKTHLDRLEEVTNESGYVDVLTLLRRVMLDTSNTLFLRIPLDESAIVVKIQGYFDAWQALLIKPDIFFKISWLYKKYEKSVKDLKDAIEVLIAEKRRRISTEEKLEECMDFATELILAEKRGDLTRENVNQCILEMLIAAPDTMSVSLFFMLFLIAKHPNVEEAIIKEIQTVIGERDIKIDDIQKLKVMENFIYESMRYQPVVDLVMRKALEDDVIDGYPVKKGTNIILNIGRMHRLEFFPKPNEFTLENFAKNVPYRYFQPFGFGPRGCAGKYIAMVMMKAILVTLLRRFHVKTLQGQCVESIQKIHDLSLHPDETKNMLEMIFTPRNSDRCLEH
Sequence of Peroxisome proliferator-activated receptor gamma (Homo sapiens) (P37231 whole entry, looked up): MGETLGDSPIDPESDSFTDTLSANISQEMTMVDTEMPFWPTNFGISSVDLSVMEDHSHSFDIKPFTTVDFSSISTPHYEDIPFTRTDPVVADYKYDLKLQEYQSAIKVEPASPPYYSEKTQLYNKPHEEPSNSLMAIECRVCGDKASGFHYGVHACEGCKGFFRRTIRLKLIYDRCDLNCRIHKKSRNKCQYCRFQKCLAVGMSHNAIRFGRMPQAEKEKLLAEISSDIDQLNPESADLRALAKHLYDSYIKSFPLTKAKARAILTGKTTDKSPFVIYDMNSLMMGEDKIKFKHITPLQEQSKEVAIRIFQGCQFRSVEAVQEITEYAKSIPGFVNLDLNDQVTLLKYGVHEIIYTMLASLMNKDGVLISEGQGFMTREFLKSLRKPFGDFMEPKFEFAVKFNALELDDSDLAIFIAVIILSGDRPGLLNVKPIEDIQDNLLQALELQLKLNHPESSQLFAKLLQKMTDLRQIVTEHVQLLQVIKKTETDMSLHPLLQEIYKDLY
Sequence of Nuclear receptor subfamily 1 group I member 2 (Rattus norvegicus) (Q9R1A7 whole entry, looked up): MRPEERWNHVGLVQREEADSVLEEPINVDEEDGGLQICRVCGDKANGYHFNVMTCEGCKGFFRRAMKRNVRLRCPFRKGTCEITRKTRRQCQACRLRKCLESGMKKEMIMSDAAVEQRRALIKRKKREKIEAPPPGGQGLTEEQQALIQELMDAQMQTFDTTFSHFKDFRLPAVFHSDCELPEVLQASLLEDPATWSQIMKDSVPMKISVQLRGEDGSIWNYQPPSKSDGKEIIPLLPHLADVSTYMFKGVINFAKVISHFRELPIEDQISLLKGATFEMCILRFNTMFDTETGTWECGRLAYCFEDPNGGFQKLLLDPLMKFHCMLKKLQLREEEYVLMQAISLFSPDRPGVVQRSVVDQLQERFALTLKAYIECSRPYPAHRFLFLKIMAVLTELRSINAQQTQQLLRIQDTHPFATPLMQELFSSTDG

CC(=O)Oc1cccc(C(=O)O)c1OC(C)=O
inactive: Potency [1] | Potency [2] | Potency [3] | Potency [4] | Potency (Aromatase (Homo sapiens)) | Potency [5] | Potency [6] | Potency [7] | Potency [8] | Potency [9] | max activation [10] -1.97% | Potency [11]

N[C@H](CC(=O)O)C(=O)O
inactive: Potency [12] | Potency [1] | Potency [2] | Potency [3] | Potency [13] | Potency [14] | Potency [15] | Potency [4] | Potency (Aromatase (Homo sapiens)) | Potency [5] | Potency [6] | Potency [7] | Potency [9] | max activation [10] 2.19%

CO/N=C(\C(=O)N[C@@H]1C(=O)N2C(C(=O)O)=C(CSc3nnnn3C)CS[C@H]12)c1csc(N)n1
inactive: Potency [12] | Potency [1] | Potency [2] | Potency [16] | Potency [3] | Potency [13] | Potency [14] | Potency [15] | Potency [4] | Potency (Aromatase (Homo sapiens)) | Potency [5] | Potency [6] | Potency [7] | Potency [8] | Potency [9] | Potency [17] | Potency [11]
